From PubChem BioAssay AID504847 (National Center for Advancing Translational Sciences (NCATS), 2011) come the findings set out here.

Hit rate of the full screen: of about 400,000 compounds, about 3,700 (0.93%) were called active. Roughly 3% stayed inconclusive and do not appear here. For the sample, actives were picked, then their nearest neighbours and some compounds at random. Values without a mark were called inactive. Calls come from the whole dose curve; as a rule, active = well fitted inhibition curve with a large enough effect; inconclusive = small, poorly fitted or top-dose-only effect, or another doubt; inactive = no such curve, though single readings can be large or run the other way. Where a SMILES comes first, the peptide text is derived from it. Side-chain parts run from the residue outwards. [ ]: non-standard residue; d: D form. The star is where a group is joined. X1 = CCC(C)C(N)C1=NC(C(=O)*)CS1; Orn = NCCC[CH](N)C(=O)O
% is set by controls: 0 for no effect and ±100 for the full control effect; potency is the fitted concentration of half-maximal effect.

The target in the assay is Vitamin D3 receptor (Homo sapiens) (UniProt P11473). Kind of assay: Inhibitors of the vitamin D receptor (VDR): qHTS. Conditions: VDR-SRC2-3 peptide fluorescence polarization, 2 h; max response, negative = inhibition: hits give low values. An outline of the steps: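 After 23 nl compound addition and a short centrifugation, plates sat for 2 hours at ambient temperature; polarization of fluorescence then indicated loss of VDR binding to peptide SRC2-3.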
Chain of Vitamin D3 receptor (Homo sapiens) (P11473 whole entry, looked up): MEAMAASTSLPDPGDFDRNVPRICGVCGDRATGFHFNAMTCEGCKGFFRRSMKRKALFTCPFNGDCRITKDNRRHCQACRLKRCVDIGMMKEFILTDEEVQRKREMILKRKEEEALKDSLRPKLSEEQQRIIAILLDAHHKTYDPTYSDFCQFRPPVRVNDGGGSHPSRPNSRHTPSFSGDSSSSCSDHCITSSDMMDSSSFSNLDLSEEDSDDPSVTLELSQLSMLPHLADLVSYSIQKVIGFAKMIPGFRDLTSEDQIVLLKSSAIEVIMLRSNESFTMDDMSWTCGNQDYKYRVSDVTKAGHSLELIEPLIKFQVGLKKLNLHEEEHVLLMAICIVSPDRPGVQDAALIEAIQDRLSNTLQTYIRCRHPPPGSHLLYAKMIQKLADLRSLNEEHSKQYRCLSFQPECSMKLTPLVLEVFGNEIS
Background: In qHTS, concentration-response curves come from the screen itself.
As for `O=C(c1cnn(-c2ccc(F)cc2)c1-n1cccc1)N1CCN(c2ccc(F)cc2)CC1`, the max response, negative = inhibition was -3.32%. `O=c1cc(CO)oc(C(Nc2cccc([N+](=O)[O-])c2)c2ccccn2)c1O` (centres undefined): the Potency was 79.4 µM (active). As for `CCOCCn1ccc2c(OCC(=O)NCc3ccc(C)cc3)cccc2c1=O`, the max response, negative = inhibition was 10.6%. In the case of `CCC(=O)N1CCc2cc(S(=O)(=O)NC(C(=O)NCCc3ccc(C)cc3)C(C)C)ccc21` (centres undefined), the max response, negative = inhibition was -2.72%. Consider `O=C(c1ccc2c(=O)n(Cc3ccco3)c(=S)[nH]c2c1)N1CCCC1`, for which the max response, negative = inhibition was -15.6%. Consider `COc1ccc2c(c1)c(N1CCCC1=O)c(C(=O)Nc1ccccc1C(F)(F)F)n2C`, for which the max response, negative = inhibition was 13.2%. Take `Cc1ccc(-c2nnc3ccc(SCC(N)=O)nn23)cc1`: the max response, negative = inhibition was -9.24%. Turning to `COc1ccccc1-c1nnc(SCC(N)=O)o1`, the max response, negative = inhibition was 10.5%. Turning to `O=C1/C(=C\c2ccc(O)cc2)CCC1CNc1ccc(Cl)cc1` (centres undefined), the Potency was 79.4 µM (active). With `CCN(CCCNC(=O)Cn1ncc2c([nH]c3ccccc32)c1=O)c1cccc(C)c1`, the max response, negative = inhibition is 2.86%. Consider `CC(C)(C)c1ccc(C(=O)NNC(=O)Cc2ccccc2)cc1`, for which the max response, negative = inhibition was 3.53%.

On to `CCn1c(SCC(=O)Nc2sc(C)c(C)c2C#N)nnc1C1CC1`, for which the max response, negative = inhibition was 1.75%. Regarding `CCCCc1nn(-c2ccccc2C(F)(F)F)c(=O)n1Cc1ccc(-c2ccccc2S(=O)(=O)NC(=O)c2sccc2C)cc1`, the Potency is 44.7 µM (active). `COc1cccc(NCCC(=O)c2cccc([N+](=O)[O-])c2)c1`: the Potency is 79.4 µM (active).

Turning to `O=C(NCc1ccccc1)c1cc(-c2cccc(Cl)c2)on1`, the max response, negative = inhibition is -16.6%. In the case of `Cc1ccc2nc(NC(=O)c3nc(SCc4ccccc4F)ncc3Cl)sc2c1`, the max response, negative = inhibition is 1.04%. On to `O=C(NCC1COc2ccccc2O1)C1(c2ccccc2)CCCC1` (centres undefined), for which the max response, negative = inhibition is -20%. For `CCC(C)C(N)C1=NC(C(=O)NC(CC(C)C)C(=O)NC(CCC(=O)O)C(=O)NC(C(=O)NCCCCC2NC(=O)C(CC(N)=O)NC(=O)C(CC(=O)O)NC(=O)C(Cc3cnc[nH]3)NC(=O)C(Cc3ccccc3)NC(=O)C(C(C)CC)NC(=O)C(CCCN)NC2=O)C(C)CC)CS1` (stereo not drawn) (cyclo(DNK([Ile-Glu-Leu-X1])[Orn]IFH); configuration not given here), the max response, negative = inhibition is -26.4%. `O=C(Nc1ccc2ccccc2c1[N+](=O)[O-])c1ccccc1`: the max response, negative = inhibition was -2.31%.

Turning to `O=C(Cn1cnc2c(OCc3ccccc3)ncnc21)NCCCn1ccnc1`, the max response, negative = inhibition is 6.56%. For the molecule `O=[N+]([O-])c1cccc2ncccc12`, the Potency was 12.6 µM (active). Consider `Cc1cccc(C2CC(=O)Oc3c2c(=O)n(C)c2ccccc32)c1` (centres undefined), for which the max response, negative = inhibition is 0.823%. For the molecule `COc1ccc(C(=O)c2oc3ccc(Br)cc3c2NC(C)=O)cc1`, the max response, negative = inhibition is -3.63%. In the case of `CCC1(c2ccccc2)NC(=O)N(CC(=O)c2ccc3c(c2)OCO3)C1=O` (centres undefined), the max response, negative = inhibition was 7.42%. Take `CCOc1ccc(C(=O)CCN2CCOCC2)cc1`: the Potency is 50.1 µM (active).

For the molecule `O=C(Nc1ccccc1Cl)N1CCC(CN2CCCC2)CC1`, the max response, negative = inhibition was 6.62%. Consider `COc1ccc(-c2cc(C(=O)NC(Cc3c[nH]c4ccccc34)C(=O)O)c(C)o2)cc1OC` (centres undefined), for which the Potency is 44.7 µM (active). Take `COc1ccc(Nc2nc(-c3cccnc3)nc3ccccc23)cn1`: the Potency was 70.8 µM (active).

Regarding `O=S(=O)(O)c1cc2onnc2c2ccccc12`, the Potency was 17.8 µM (active). Take `CCc1c(C)sc(NC(=O)C2c3ccccc3Oc3ccccc32)c1C(=O)OC(C)C`: the max response, negative = inhibition is -13.1%. As for `COc1cc(/C=N/N2CCN(c3ccccc3)CC2)ccc1OC(C)=O`, the max response, negative = inhibition was -1.69%. Still for that read-out and setting: with `CCn1cc(CCC(=O)NCc2ccc(F)cc2)c2ccccc21` the figure was -3.64%; with `CN1C(=O)CN2CCc3ccccc3C2c2cc(Cl)ccc21` (centres undefined), -10.7%; with `CCOC(=O)c1c(C)n(S(=O)(=O)c2ccc(C)cc2C)c2ccc(NS(=O)(=O)c3ccc(C)cc3C)cc12`, -7.13%. As to `CC(=O)c1cc(-c2ccccc2)[nH]c1N1CCCC1`, the max response, negative = inhibition was 0%. In the case of `COc1ccnc2c1c(=O)n(Cc1cccc(F)c1)c(=O)n2C`, the max response, negative = inhibition is 0.374%.

Turning to `COc1ccccc1N1CCN(C(CNC(=O)C(=O)NCc2ccc(C)cc2)c2cccnc2)CC1` (centres undefined), the max response, negative = inhibition was 1.11%. Consider `Cc1cccc(NC(=O)C2CCCN2S(=O)(=O)c2cccc3nsnc23)c1C` (centres undefined), for which the max response, negative = inhibition was -10.9%.

With `Cc1ccc(CNC(=O)CCc2c(C)nc3nc(CNC(=O)OC(C)(C)C)nn3c2C)cc1`, the max response, negative = inhibition was 6.84%. As for `C[C@@H](NC(=O)OC(C)(C)C)c1nnc(S(=O)(=O)Cc2ccccc2)o1`, the Potency was 28.2 µM (active).

On to `CCNCCC(=O)N1c2ccccc2Sc2ccc(NC(=O)OCC)cc21`, for which the max response, negative = inhibition was -7.06%. Consider `COc1cc(NC(=O)c2noc3c2CSc2ccccc2-3)cc(OC)c1OC`, for which the max response, negative = inhibition was 1.93%.

Turning to `CC(=O)OC1=C(C(C)=O)N(Cc2ccccc2)S(=O)(=O)c2ccccc21`, the max response, negative = inhibition was 8.35%. Still for that read-out and setting: the result for `CCC(=O)N1CCc2cc(Br)cc(S(=O)(=O)CCC(=O)NCc3ccccc3OC)c21` reads -6.5%.

For `Cc1cccc(C=CC(=O)c2ccc(Cl)cc2)c1`, the Potency is 20 µM (active).

With `CCOC(=O)c1c(NC(=O)CSc2nccc(=O)[nH]2)sc(C)c1C`, the max response, negative = inhibition is -12.3%. `CCc1ccccc1NC(=O)CSc1nc(C)c(C(=O)Nc2ccccc2)c(-c2ccc(Cl)cc2)c1C#N`: the max response, negative = inhibition is 5.32%.

Consider `CCCN1CCN(CCCNC(=O)c2cnn(-c3ccc(C)cc3)c2-n2cccc2)CC1`, for which the max response, negative = inhibition was 13.2%. Turning to `COc1ccc(NC(=O)CSc2nc3ncccc3[nH]2)c(OC)c1`, the max response, negative = inhibition was 22.9%.

As to `Cc1c(-c2nsc(NC(=O)c3cccc(Cl)c3)n2)nnn1-c1ccccc1C(F)(F)F`, the max response, negative = inhibition was 1.99%. Still for that read-out and setting: with `CCOC(=O)c1c(C)oc2nc(C)nc(N3CCN(c4ccc(OC)cc4)CC3)c12` the figure was 5.63%; with `CCCCCCC1(C)NC(c2ccc3c(c2)OCO3)=CC(c2ccccc2O)N1` (centres undefined), -18%; with `Cc1ccccc1-c1nc(CS(=O)(=O)CC(=O)Nc2cc(Cl)cc(Cl)c2)c(C)o1`, 13%. Turning to `O=C(NC(=S)Nc1ccccc1C(=O)O)c1ccc(-c2ccc(Br)cc2)o1`, the Potency is 70.8 µM (active).
